{"source": "PubChem BioAssay (NCATS)", "note": "Inconclusive results are not listed. Active and inactive are the calls of the source. Calls follow the shape of the dose curve; as a rule, active = well fitted cell-killing curve with a large enough effect; inconclusive = small, poorly fitted or top-dose-only effect, or effect the other way; inactive = no such curve, though single readings can be large or run the other way. Potency is read from the fitted curve at half-maximal effect."}
{"assay": "qHTS of pediatric cancer cell lines to identify multiple opportunities for drug repurposing: Confirmatory screen for Rh30 cells (AID 1347126); also: nearly all actives have a fitted effect of over 55% in size", "conditions": "Rh30 rhabdomyosarcoma cell viability; series mostly up to 45.9 µM", "method_in_brief": "(§1)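 Viability after 48 h compound treatment at 37C, 500-1,000 cells/well, read as ATP luminescence with CellTiter-Glo. Primary screens used 11-point (MIPE, 0.78 nM-46 µM) or 8-point (NPC, 0.59 nM-46 µM) final concentrations; follow-up screens used 11-point dilutions.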"}
{"smiles": "CC(C)CC(=O)Nc1n[nH]c2c1CN(C(=O)C1CCN(C)CC1)C2(C)C", "Potency": "inactive"}
{"smiles": "Cc1ccc(-c2ncn(-c3ccc(Nc4nccc(-c5cccc(N6CCOCC6)c5)n4)cc3)n2)cn1", "Potency": "0.12 µM (active)"}
{"smiles": "CCn1cc(-c2ccnc3[nH]c(-c4cccc(CN(C)C)c4)cc23)c(-c2ccc(NC(=O)N(C)C)cc2)n1", "Potency": "0.293 µM (active)"}
{"smiles": "COc1cccc(-c2ccc(NC(=O)C3=C(C(=O)O)CCC3)c(F)c2)c1", "Potency": "7.37 µM (active)"}
{"smiles": "CCn1nnc2c(N3CCOCC3)nc(-c3ccc(NC(=O)Nc4ccc(C(=O)N5CCN(C)CC5)cc4)cc3)nc21", "Potency": "0.928 µM (active)"}
{"smiles": "Nc1ccn([C@@H]2O[C@H](CO)[C@H](O)C2(F)F)c(=O)n1", "Potency": "5.85 µM (active)"}
{"smiles": "CN1CC[C@@H](c2c(O)cc(O)c3c(=O)cc(-c4ccccc4Cl)oc23)[C@@H](O)C1", "Potency": "0.369 µM (active)"}
{"assay": "qHTS of pediatric cancer cell lines to identify multiple opportunities for drug repurposing: Confirmatory screen for Saos-2 cells (AID 1347127); also: nearly all actives have a fitted effect of over 60% in size", "conditions": "Saos-2 osteosarcoma cell viability; series mostly up to 45.9 µM", "method_in_brief": "as §1"}
{"smiles": "COCCn1c2c([n+](Cc3cnccn3)c1C)C(=O)c1ccccc1C2=O", "Potency": "0.0074 µM (active)"}
{"smiles": "O=C(C=Cc1cccc(S(=O)(=O)Nc2ccccc2)c1)NO", "Potency": "1.91 µM (active)"}
{"smiles": "NC(=O)c1cccc2cn(-c3ccc([C@@H]4CCCNC4)cc3)nc12", "Potency": "inactive"}
{"smiles": "Nc1ccccc1NC(=O)c1ccc(CNC(=O)OCc2cccnc2)cc1", "Potency": "2.14 µM (active)"}
{"smiles": "CC(=O)Nc1nc(C)c(-c2ccc(Cl)c(S(=O)(=O)NCCO)c2)s1", "Potency": "16.5 µM (active)"}
{"smiles": "Cc1[nH]nc2ccc(-c3cncc(OC[C@@H](N)Cc4ccccc4)c3)cc12", "Potency": "4.65 µM (active)"}
{"smiles": "CN(c1ncccc1CNc1nc(Nc2ccc3c(c2)CC(=O)N3)ncc1C(F)(F)F)S(C)(=O)=O", "Potency": "8.27 µM (active)"}
{"smiles": "O=c1[nH]nc(Sc2ncc([N+](=O)[O-])s2)n1-c1ccc2c(c1)OCCO2", "Potency": "8.27 µM (active)"}
{"smiles": "Cc1nc(N)ncc1-c1nc(N2CCOCC2)c2sc(C(C)(C)O)cc2n1", "Potency": "1.47 µM (active)"}
{"smiles": "COc1c(OCCCN2CCOCC2)ccc2c3n(c(=NC(=O)c4cnc(N)nc4)nc12)CCN3", "Potency": "0.644 µM (active)"}
{"smiles": "COc1ccc(-n2nc(C(N)=O)c3c2C(=O)N(c2ccc(N4CCCCC4=O)cc2)CC3)cc1", "Potency": "inactive"}
{"smiles": "C=CC(=O)Nc1cc2c(Nc3ccc(F)c(Cl)c3)ncnc2cc1C#CC(C)(C)N1CCN(C)CC1", "Potency": "4.27 µM (active)"}
{"smiles": "O=C(NC1CCNCC1)c1[nH]ncc1NC(=O)c1c(Cl)cccc1Cl", "Potency": "2.69 µM (active)"}
{"smiles": "CCNC(=O)Nc1ccc2ncc(Nc3ccc(C)cc3)nc2n1", "Potency": "inactive"}
{"smiles": "CC(C)(C)c1cnc(CSc2cnc(NC(=O)C3CCNCC3)s2)o1", "Potency": "0.465 µM (active)"}
{"smiles": "C=CC(=O)Nc1cccc(Oc2nc(Nc3ccc(N4CCN(C)CC4)cc3OC)ncc2Cl)c1", "Potency": "23.3 µM (active)"}
{"smiles": "CNC(=O)c1c(F)cccc1Nc1nc(Nc2cc3c(cc2OC)CCN3C(=O)CN(C)C)nc2[nH]ccc12", "Potency": "3.69 µM (active)"}
{"smiles": "Cc1ccc(-c2ncn(-c3ccc(Nc4nccc(-c5cccc(N6CCOCC6)c5)n4)cc3)n2)cn1", "Potency": "0.107 µM (active)"}
{"smiles": "CCn1cc(-c2ccnc3[nH]c(-c4cccc(CN(C)C)c4)cc23)c(-c2ccc(NC(=O)N(C)C)cc2)n1", "Potency": "16.5 µM (active)"}
{"smiles": "Cc1cc(N2CCOCC2)cc2[nH]c(-c3c(NC[C@@H](O)c4cccc(Cl)c4)cc[nH]c3=O)nc12", "Potency": "3.69 µM (active)"}
{"smiles": "O=C(O)c1ccc2cc(-c3ccc(O)c(C45CC6CC(CC(C6)C4)C5)c3)ccc2c1", "Potency": "1.31 µM (active)"}
{"smiles": "Cc1nc(Nc2n[nH]c3c2CN(C(=O)N[C@H](CN(C)C)c2ccccc2)C3(C)C)c2sccc2n1", "Potency": "inactive"}
{"smiles": "CC(C)(C)c1cc(C(C)(C)C)c(NC(=O)c2c[nH]c3ccccc3c2=O)cc1O", "Potency": "16.5 µM (active)"}
{"smiles": "COc1ccc(-c2cc3c(C)nc(N)nc3n(C3CCC(OCCO)CC3)c2=O)cn1", "note": "(stereo not drawn)", "Potency": "inactive"}
{"smiles": "CCn1nnc2c(N3CCOCC3)nc(-c3ccc(NC(=O)Nc4ccc(C(=O)N5CCN(C)CC5)cc4)cc3)nc21", "Potency": "0.657 µM (active)"}
{"smiles": "C=CCn1c(=O)c2cnc(Nc3ccc(N4CCN(C)CC4)cc3)nc2n1-c1cccc(C(C)(C)O)n1", "Potency": "1.31 µM (active)"}
{"smiles": "CN1CC[C@@H](c2c(O)cc(O)c3c(=O)cc(-c4ccccc4Cl)oc23)[C@@H](O)C1", "Potency": "0.522 µM (active)"}
{"assay": "qHTS of pediatric cancer cell lines to identify multiple opportunities for drug repurposing: Confirmatory screen for OHS-50 cells (AID 1347128);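 also: compound exposure lasted 48 h at 37 degrees C; nearly all actives have a fitted effect of over 55% in size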", "conditions": "OHS-50 osteosarcoma cells viability; series mostly up to 45.9 µM", "method_in_brief": "as §1"}
{"smiles": "O=C(C=Cc1cccc(S(=O)(=O)Nc2ccccc2)c1)NO", "Potency": "7.59 µM (active)"}
{"smiles": "CNC(=O)c1nn(C)c2c1C(C)(C)Cc1cnc(Nc3ccc(N4CCN(C)CC4)cc3)nc1-2", "Potency": "5.85 µM (active)"}
{"smiles": "Nc1ccccc1NC(=O)c1ccc(CNC(=O)OCc2cccnc2)cc1", "Potency": "10.7 µM (active)"}
{"smiles": "CC(=O)Nc1nc(C)c(-c2ccc(Cl)c(S(=O)(=O)NCCO)c2)s1", "Potency": "11.7 µM (active)"}
{"smiles": "O=c1[nH]nc(Sc2ncc([N+](=O)[O-])s2)n1-c1ccc2c(c1)OCCO2", "Potency": "13.1 µM (active)"}
{"smiles": "Cc1nc(N)ncc1-c1nc(N2CCOCC2)c2sc(C(C)(C)O)cc2n1", "Potency": "2.93 µM (active)"}
{"smiles": "COc1ccc(-n2nc(C(N)=O)c3c2C(=O)N(c2ccc(N4CCCCC4=O)cc2)CC3)cc1", "Potency": "inactive"}
{"smiles": "C=CC(=O)Nc1cc2c(Nc3ccc(F)c(Cl)c3)ncnc2cc1C#CC(C)(C)N1CCN(C)CC1", "Potency": "6.03 µM (active)"}
{"smiles": "CCNC(=O)Nc1ccc2ncc(Nc3ccc(C)cc3)nc2n1", "Potency": "inactive"}
{"smiles": "CC(C)(C)c1cnc(CSc2cnc(NC(=O)C3CCNCC3)s2)o1", "Potency": "0.329 µM (active)"}
{"smiles": "O=C(O)c1ccc2cc(-c3ccc(O)c(C45CC6CC(CC(C6)C4)C5)c3)ccc2c1", "Potency": "2.93 µM (active)"}
{"smiles": "COc1cccc(-c2ccc(NC(=O)C3=C(C(=O)O)CCC3)c(F)c2)c1", "Potency": "inactive"}
{"smiles": "CCn1nnc2c(N3CCOCC3)nc(-c3ccc(NC(=O)Nc4ccc(C(=O)N5CCN(C)CC5)cc4)cc3)nc21", "Potency": "1.17 µM (active)"}
{"smiles": "CN1CC[C@@H](c2c(O)cc(O)c3c(=O)cc(-c4ccccc4Cl)oc23)[C@@H](O)C1", "Potency": "0.414 µM (active)"}
